Source: PubChem BioAssay
hgDAF12 agonist: activates the H. glycines DAF-12 receptor ligand-binding domain | HEK293 GAL4-hgDAF12 UAS-luciferase reporter, agonist luminescence; normalized to butyrate control | activation, % at 6.8 µM | 370,000 compounds, 1.8% hits | AID 687014;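 active = activation above a cutoff set at the mean of all screened compounds plus 3 SD, cut at about 10% in these data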;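 note: 0% = DMSO wells and 100% = sodium butyrate wells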
SMARCA2 act: SMARCA2 function activation, primary screen | MG213 cells, MMTV-luciferase reporter, dexamethasone, overnight | activation, % at 9.1 µM | AID 652017 | 370,000 compounds, 1% hits; in the data active = activation above about 7.8%;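 note: 0% = vehicle wells and 100% = reference activator wells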
DAX1 inh-1: blocks DAX1 repression of SF-1 activated StAR promoter | 370,000 compounds, 1.1% hits | inhibition, % at 6.8 µM | HEK293T StAR-luciferase reporter, SF-1/DAX-1 repression relief;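 active = inhibition above the mean over all tested compounds plus 3 SD, cut at about 3.6% in these data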;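 note: 0% = DAX-1 cells with DMSO and 100% = cells lacking DAX-1 with DMSO; higher inhibition means more luminescence from relief of DAX-1 repression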
hcDAF-12 act: H. contortus DAF-12 activation, primary screen; HEK293 hcDAF-12 lit1-tk-luc reporter, luminescence; 0% DMSO, 100% Δ7-dafachronic acid; activation, % at 6.8 µM; 370,000 compounds, 1.4% hits; AID 652067;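 active = activation above the mean of all tested compounds plus 3 SD, cut at about 5.5% in these data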;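 note: 100% = response to 3 µM Δ7-dafachronic acid high control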
ssDAF12 agonist: activates DAF-12 receptor from parasite S. stercoralis | HEK293 ssDAF-12/GRIP1 lit1-tk-luc reporter, luminescence; % of 3 µM dafachronic acid response | activation, % at 6.8 µM | 370,000 compounds, 1% hits | AID 652126;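 active = activation above the mean over all tested compounds plus 3 SD, cut at about 0.9% in these data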;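 note: 0% = DMSO-only wells and 100% = 3 µM delta7-dafachronic acid wells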
DAX1 inh-2: inhibitors of human orphan nuclear receptor DAX1 (NR0B1). P51843. HEK293 Gal4-DAX1 luciferase reporter, luminescence. inhibition, % at 6.75 µM. 340,000 compounds, 0.99% hits. AID 504766;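 active = inhibition above the mean over all tested compounds plus 3 SD, cut at about 4.2% in these data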;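 note: 0% = DAX1-transfected cells with DMSO and 100% = empty-vector control cells with DMSO; inhibition shows as a rise in luminescence from relieved DAX1 repression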
Target sequence (P51843 207-470 limits assumed): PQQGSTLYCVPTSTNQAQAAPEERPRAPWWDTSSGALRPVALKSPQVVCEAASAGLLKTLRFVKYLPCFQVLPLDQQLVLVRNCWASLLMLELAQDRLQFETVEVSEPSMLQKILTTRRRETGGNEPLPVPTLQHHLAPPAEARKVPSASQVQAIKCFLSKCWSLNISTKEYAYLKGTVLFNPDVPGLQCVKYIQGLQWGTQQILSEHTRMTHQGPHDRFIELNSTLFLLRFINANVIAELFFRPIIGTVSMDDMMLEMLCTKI
DAX1 conf: NR0B1 (human) inhibition, confirmation; HEK293T StAR-promoter luciferase reporter, SF-1/DAX-1 repression; 2,400 compounds, 87% hits; inhibition, % at 6.8 µM; shares compounds with DAX1 inh-1; AID 652134;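 active = inhibition above the average of every tested compound plus 3 SD, cut at about 3.8% in these data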;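 note: 0% = DAX-1 cells with DMSO and 100% = no DAX-1 control cells with DMSO; active compounds raise luminescence by relieving repression of the StAR reporter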
SF1 mutant ctr: nonselective inhibitor or artifact in SF-1 mutant DAX1 counter-screen | inhibition, % at 6.8 µM | 2,400 compounds, 78% hits | HEK293 StAR-luciferase, SF-1 AF2 mutant, luminescence | AID 652136 | shares compounds with DAX1 inh-1;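 active = inhibition above the mean of all tested compounds plus 3 SD, cut at about 3% in these data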;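 note: 0% = DAX-1 transfected cells with DMSO and 100% = cells without DAX-1 with DMSO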
SMARCA2 conf: confirmation of SMARCA2 (BRM) function activators. shares compounds with SMARCA2 act. MG213 cells, MMTV-luciferase with dexamethasone, luminescence, overnight; MG213 cells expressing E1A, Rb sequestered; DMSO wells 0%, reference activator 100%. activation, % at 9.1 µM. 3,500 compounds, 30% hits. AID 652260;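 active = activation above its plate's cutoff, the mean activation of tested wells plus 3 SD, cut at about 7.9% in these data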
GAL4-VP16 Luc: GAL4-VP16 reporter activation counter-screen; shares compounds with SMARCA2 act; HEK293 GAL4-VP16 pG5luc reporter, luciferase luminescence; scaled: DMSO wells 0%, SAHA wells 100%; activation, % at 9.1 µM; 3,500 compounds, 41% hits; AID 686939;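 active = activation above the solvent-only control well mean plus 3 SD, averaged across control plates, cut at about 5.2% in these data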
LXR ag: LXR-beta agonism as hcDAF-12 counter-screen; AID 743027; 3,400 tested, under 10 active; shares compounds with hcDAF-12 act; HEK293 Gal4-LXR tk-luc reporter, luminescence, 24 h; normalized: DMSO 0%, positive control 100%; activation, % at 6.8 µM;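 active = mean percent activation of the reporter above a cutoff set as the average over tested compounds plus their standard deviation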
Target sequence (P55055 whole entry, looked up, the tested form may be a part): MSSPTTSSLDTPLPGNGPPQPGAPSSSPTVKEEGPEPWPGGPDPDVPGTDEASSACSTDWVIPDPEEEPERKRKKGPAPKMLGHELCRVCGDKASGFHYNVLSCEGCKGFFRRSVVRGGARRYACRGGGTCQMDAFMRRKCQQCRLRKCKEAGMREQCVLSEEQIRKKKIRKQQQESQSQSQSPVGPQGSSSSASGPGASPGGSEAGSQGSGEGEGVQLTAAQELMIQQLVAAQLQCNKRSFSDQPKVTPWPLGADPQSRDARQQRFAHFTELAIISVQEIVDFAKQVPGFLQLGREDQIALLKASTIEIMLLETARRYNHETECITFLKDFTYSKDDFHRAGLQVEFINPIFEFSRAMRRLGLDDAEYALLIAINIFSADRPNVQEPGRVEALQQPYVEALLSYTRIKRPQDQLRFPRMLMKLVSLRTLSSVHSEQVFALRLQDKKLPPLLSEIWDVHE
hcDAF12 conf: confirmation of H. contortus DAF-12 agonists | 3,400 compounds, 61% hits | activation, % at 6.8 µM | shares compounds with hcDAF-12 act | AID 743032 | HEK293 hcDAF-12 lit1-tk-luc reporter, luminescence; % of Δ7-dafachronic acid response;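 active = mean activation across triplicate tests above the threshold derived from the earlier primary screen, cut at about 5.5% in these data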;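 note: 0% = DMSO only wells and 100% = 3 µM Δ7-dafachronic acid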
hgDAF12 ag: confirmation of H. glycines DAF-12 agonists | 3,300 compounds, 80% hits | activation, % at 6.8 µM | shares compounds with hgDAF12 agonist | AID 743050 | HEK293 GAL4-hgDAF12 luciferase reporter, agonist mode; percent of butyrate response;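 active = mean activation over triplicate wells above the hit cutoff derived from the earlier primary screen, cut at about 11% in these data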;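 note: 0% = DMSO low control and 100% = 2 mM sodium butyrate high control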
LXRb DAF12 ctr: counter-screen for DAF-12 agonists: agonists of human LXR-beta; shares compounds with hgDAF12 agonist; HEK293 Gal4-LXR luciferase reporter, 24 h; activation, % at 6.8 µM; 3,300 tested, under 10 active; AID 743051;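 active = mean activation of the triplicate above a set limit carried over from the primary screen, none filed active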
An asterisk follows results filed as active. Hits are enriched below; roughly 4.8% of the tested compounds scored in any of these assays.

Screening CCOC(=O)c1sc(=NC(=O)c2ccccc2)n(C)c1C returned hgDAF12 agonist 13*, SMARCA2 act 5, DAX1 inh-1 4.6*, hcDAF-12 act 16*, ssDAF12 agonist 2.2*, DAX1 inh-2 3, DAX1 conf 15*, SF1 mutant ctr 9.6*, LXR ag 1, hcDAF12 conf 14*, hgDAF12 ag 18* and LXRb DAF12 ctr 1.
`O=C(N/N=C/c1ccccc1O)c1ccc2c(c1)OCO2` gave hgDAF12 agonist 10, SMARCA2 act -2, DAX1 inh-1 -1, hcDAF-12 act 1, ssDAF12 agonist 0 and DAX1 inh-2 3.
CC(=O)c1sc(NC(=O)C2COc3ccccc3O2)nc1C (stereo unspecified) was read as hgDAF12 agonist 4, SMARCA2 act 2, DAX1 inh-1 3, hcDAF-12 act 0, ssDAF12 agonist 0 and DAX1 inh-2 -2.
For O=C(Nc1nc2cc3c(cc2s1)OCCO3)C1CCCCC1 the results were hgDAF12 agonist 13*, SMARCA2 act 0, DAX1 inh-1 15*, hcDAF-12 act 4, ssDAF12 agonist 1, DAX1 inh-2 1, DAX1 conf 12*, SF1 mutant ctr 4.4*, hgDAF12 ag 15* and LXRb DAF12 ctr 1.
Screening Cc1ccnc(NC(=O)C2CC(=O)N(c3ccc4c(c3)OCCO4)C2)c1 (stereo unspecified) returned hgDAF12 agonist 15*, SMARCA2 act 4, DAX1 inh-1 12*, hcDAF-12 act 4, ssDAF12 agonist 0, DAX1 inh-2 1, DAX1 conf 12*, SF1 mutant ctr 6.2*, hgDAF12 ag 16* and LXRb DAF12 ctr 1.
Screening Cc1ccc(N2CC(=O)N(NC(=O)CN3CCN(c4ccccc4)CC3)CC2=O)cc1 returned hgDAF12 agonist -1, SMARCA2 act -2, DAX1 inh-1 -1, hcDAF-12 act 0, ssDAF12 agonist -1 and DAX1 inh-2 2.
`COc1ccccc1NC(=O)Cc1noc(CSc2cccc[n+]2[O-])n1` gave hgDAF12 agonist 2, SMARCA2 act 1, DAX1 inh-1 0, hcDAF-12 act 0, ssDAF12 agonist -1 and DAX1 inh-2 0.
For COc1ccc(CNC(=O)COC(=O)CCOc2ccccc2)cc1 the results were hgDAF12 agonist 2, SMARCA2 act -3, DAX1 inh-1 0, hcDAF-12 act 1, ssDAF12 agonist -1 and DAX1 inh-2 2.
O=C(NC1CCCCCC1)C(=S)NCCc1ccccc1 was read as hgDAF12 agonist -1, SMARCA2 act -3, DAX1 inh-1 0, hcDAF-12 act 1, ssDAF12 agonist 0 and DAX1 inh-2 0.
For c1ccc2sc(N3CCCCC3)nc2c1 the results were hgDAF12 agonist 13*, SMARCA2 act 2, DAX1 inh-1 7.8*, hcDAF-12 act 2, ssDAF12 agonist 0, DAX1 inh-2 3, DAX1 conf 9.7*, SF1 mutant ctr 6.5*, hgDAF12 ag 15* and LXRb DAF12 ctr 1.
For CN(C)c1cccc(N(C)C)c1CNC(=O)NC(=O)c1c(F)cccc1F the results were hgDAF12 agonist -3, SMARCA2 act -1, DAX1 inh-1 -1, hcDAF-12 act -2, ssDAF12 agonist -1 and DAX1 inh-2 -1.
For CN(C)/N=C/c1cc([N+](=O)[O-])ccc1O the results were hgDAF12 agonist 0, SMARCA2 act 1, DAX1 inh-1 1, hcDAF-12 act 0, ssDAF12 agonist -1 and DAX1 inh-2 -2.
For O=C(N/N=C/C=C/c1ccccc1)c1n[nH]c2c1CCC2 the results were hgDAF12 agonist 3, SMARCA2 act 1, DAX1 inh-1 -1, hcDAF-12 act -1, ssDAF12 agonist -1 and DAX1 inh-2 0.
`c1cncc(-c2nc3cc4ccccc4cc3[nH]2)c1` gave hgDAF12 agonist 21*, SMARCA2 act 8.4*, DAX1 inh-1 7.8*, hcDAF-12 act 9.5*, ssDAF12 agonist 1.5*, DAX1 inh-2 4.6*, DAX1 conf 11*, SF1 mutant ctr 5.3*, SMARCA2 conf 13*, GAL4-VP16 Luc 17*, LXR ag 2, hcDAF12 conf 9.6*, hgDAF12 ag 21* and LXRb DAF12 ctr 1.
Screening Cc1cc(F)ccc1-c1cc(C(=O)Nc2ccccc2)[nH]n1 returned hgDAF12 agonist 21*, SMARCA2 act 1, DAX1 inh-1 12*, hcDAF-12 act 12*, ssDAF12 agonist 1.5*, DAX1 conf 15*, SF1 mutant ctr 5.8*, LXR ag 2, hcDAF12 conf 14*, hgDAF12 ag 20* and LXRb DAF12 ctr 1.
Screening Cc1cccc(NC(=S)NNC(=O)c2ccco2)c1 returned hgDAF12 agonist 2, SMARCA2 act 5, DAX1 inh-1 0, hcDAF-12 act -1, ssDAF12 agonist -2 and DAX1 inh-2 1.
`CCOC(=O)c1c(CN2CCN(Cc3ccccc3)CC2)n(C)c2cc(Br)c(OC)cc12` gave hgDAF12 agonist 2, SMARCA2 act -6, DAX1 inh-1 -1, hcDAF-12 act 0, ssDAF12 agonist 0 and DAX1 inh-2 0.
